# According to the supplement of paper PMC8728848:
# Many of the other results were omitted from the sample, so the strongest signals are more common in it than they were.
# Assays:
# Assay in all cases: glycan array binding signal (z-score within array); higher = stronger binding
# Settings in all cases: glycan notation: IUPAC condensed, linker removed
# [1] = target: Fuc(a1-2)Gal(b1-3)GalNAc
# In short: (§1)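 Glycan array data came from 3228 arrays in the Consortium for Functional Glycomics database, and only arrays with an available protein sequence were kept. Glycan names were put into IUPAC-condensed notation, and columns mapping to the same glycan were averaged. The binding signal is a within-array Z-score, averaged across arrays of one protein sequence run at different concentrations or buffers and across linkers. A negative Z-score can be read as non-binding.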
# [2] = target: Fuc(a1-2)Gal(b1-3)GalNAc(b1-3)Gal
# In short: as §1
# [3] = target: Fuc(a1-2)Gal(b1-3)GlcNAc(b1-3)Gal(b1-4)Glc
# In short: as §1
# [4] = target: Fuc(a1-2)Gal(b1-4)Glc
# In short: as §1
# [5] = target: Fuc(a1-2)[GalNAc(a1-3)]Gal(b1-4)Glc
# In short: as §1
# [6] = target: Fuc(a1-3)GlcNAc
# In short: as §1
# [7] = target: Fuc(a1-3)[Gal3S(b1-4)]Glc6S
# In short: as §1
# [8] = target: Gal(a1-3)Gal
# In short: as §1
# [9] = target: Gal(a1-4)Gal(b1-4)GlcNAc(b1-2)Man(a1-3)[Gal(a1-4)Gal(b1-4)GlcNAc(b1-2)Man(a1-6)]Man(b1-4)GlcNAc(b1-4)GlcNAc
# In short: as §1
# [10] = target: Gal(a1-4)Gal(b1-4)GlcNAc(b1-3)Gal(b1-4)Glc
# In short: as §1
# [11] = target: Gal(b1-3)GlcNAc
# In short: as §1
# [12] = target: Gal(b1-3)GlcNAc(b1-3)Gal(b1-4)Glc
# In short: as §1
# [13] = target: Gal(b1-3)[Fuc(a1-4)]GlcNAc
# In short: as §1
# [14] = target: Gal(b1-3)[Fuc(a1-4)]GlcNAc(b1-3)Gal(b1-4)[Fuc(a1-3)]GlcNAc
# In short: as §1
# [15] = target: Gal(b1-3)[Neu5Ac(b2-6)]GalNAc
# In short: as §1
# [16] = target: Gal(b1-4)GlcNAc(b1-2)Man(a1-6)[GlcNAc(b1-2)Man(a1-3)]Man(b1-4)GlcNAc(b1-4)GlcNAc
# In short: as §1
# [17] = target: Gal(b1-4)GlcNAc(b1-6)Gal(b1-4)GlcNAc
# In short: as §1
# [18] = target: Gal(b1-4)GlcNAc(b1-6)GalNAc
# In short: as §1
# [19] = target: Gal3S(b1-4)Glc
# In short: as §1
# [20] = target: Gal3S6S(b1-4)GlcNAc6S
# In short: as §1
# [21] = target: Gal6S(b1-4)Glc
# In short: as §1
# [22] = target: GalNAc(b1-3)Gal(a1-4)Gal(b1-4)GlcNAc
# In short: as §1
# [23] = target: Glc(a1-6)Glc(a1-6)Glc
# In short: as §1
# [24] = target: Glc(b1-4)Glc
# In short: as §1
# [25] = target: GlcNAc(b1-3)[GlcNAc(b1-4)][GlcNAc(b1-6)]GlcNAc
# In short: as §1
# [26] = target: Kdn(a2-3)Gal(b1-3)GalNAc
# In short: as §1
# [27] = target: Man(a1-2)Man(a1-2)Man(a1-3)Man
# In short: as §1
# [28] = target: Man(a1-3)[Man(a1-6)]Man(a1-6)[Man(a1-3)]Man(b1-4)GlcNAc(b1-4)GlcNAc
# In short: as §1
# [29] = target: Neu5Ac(a2-3)Gal(b1-3)GlcNAc(b1-3)GalNAc
# In short: as §1
# [30] = target: Neu5Ac(a2-3)Gal(b1-4)GlcNAc(b1-3)Gal(b1-4)GlcNAc(b1-3)Gal(b1-4)GlcNAc
# In short: as §1
# [31] = target: Neu5Ac(a2-3)Gal(b1-4)GlcNAc(b1-3)Gal(b1-4)[Fuc(a1-3)]GlcNAc
# In short: as §1
# [32] = target: Neu5Ac(a2-3)Gal(b1-4)[Fuc(a1-3)]GlcNAc(b1-3)GalNAc
# In short: as §1
# [33] = target: Neu5Ac(a2-6)Gal(b1-4)GlcNAc(b1-2)Man(a1-3)[Gal(b1-4)GlcNAc(b1-2)Man(a1-6)]Man(b1-4)GlcNAc(b1-4)GlcNAc
# In short: as §1
# [34] = target: Neu5Ac(a2-6)Gal(b1-4)GlcNAc(b1-2)Man(a1-6)[GlcNAc(b1-2)Man(a1-3)]Man(b1-4)GlcNAc(b1-4)GlcNAc
# In short: as §1
# [35] = target: Neu5Ac(a2-6)GlcNAc(b1-4)GlcNAc
# In short: as §1
# [36] = target: Neu5Ac9Ac(a2-6)Gal(b1-4)GlcNAc
# In short: as §1
binder,measurement,setting,value
"SBD (Rhizopus oryzae), P07683 (protein) ASIPSSASVQLDSYNYDGSTFSGKIYVKNIAYSKKVTVVYADGSDNWNNNGNIIAASFSGPISGSNYEYWTFSASVKGIKEFYIKYEVSGKTYYDNNNSANYQVS",glycan array binding signal (z-score),[1],0.019
same,glycan array binding signal (z-score),[2],2.93
same,glycan array binding signal (z-score),[3],2.1
same,glycan array binding signal (z-score),[4],-0.623
same,glycan array binding signal (z-score),[5],-0.2
same,glycan array binding signal (z-score),[6],0.165
same,glycan array binding signal (z-score),[7],0.589
same,glycan array binding signal (z-score),[8],-0.697
same,glycan array binding signal (z-score),[9],2.59
same,glycan array binding signal (z-score),[10],0.2
same,glycan array binding signal (z-score),[11],0.042
same,glycan array binding signal (z-score),[12],2.02
same,glycan array binding signal (z-score),[13],-0.029
same,glycan array binding signal (z-score),[14],0.121
same,glycan array binding signal (z-score),[15],-0.657
same,glycan array binding signal (z-score),[16],-0.081
same,glycan array binding signal (z-score),[17],0.47
same,glycan array binding signal (z-score),[18],-0.13
same,glycan array binding signal (z-score),[19],0.207
same,glycan array binding signal (z-score),[20],0.19
same,glycan array binding signal (z-score),[21],-0.476
same,glycan array binding signal (z-score),[22],-0.155
same,glycan array binding signal (z-score),[23],-0.213
same,glycan array binding signal (z-score),[24],-0.436
same,glycan array binding signal (z-score),[25],-0.005
same,glycan array binding signal (z-score),[26],0.62
same,glycan array binding signal (z-score),[27],5.61
same,glycan array binding signal (z-score),[28],-0.313
same,glycan array binding signal (z-score),[29],2
same,glycan array binding signal (z-score),[30],-0.668
same,glycan array binding signal (z-score),[31],-0.067
same,glycan array binding signal (z-score),[32],3.37
same,glycan array binding signal (z-score),[33],-0.457
same,glycan array binding signal (z-score),[34],0.349
same,glycan array binding signal (z-score),[35],0.158
same,glycan array binding signal (z-score),[36],-0.195
